Results filed as inconclusive are left out. A call without a number means that no potency is given here. Calls of active or inactive are those of the source. Calls come from the whole dose curve; as a rule, active = well fitted inhibition curve with a large enough effect; inconclusive = small, poorly fitted or top-dose-only effect; inactive = no such curve, though single readings can be large or run the other way.
Potency is the fitted concentration of half-maximal effect.

The test can be described thus: qHTS for Inhibitors of the Aldehyde Dehydrogenase Family (ALDH1A2, ALDH1A3, ALDH2, ALDH3A1) (AID 2061307). For potency: test system not described further here. Note: nearly all actives have a fitted effect of over 50% in size. The following applies: ALDH inhibition qHTS; series mostly up to 50.3 µM. In general terms: Quantitative high-throughput screening tests each substance at several concentrations.
`CCOc1c(Cl)cc(CNc2ccc3[nH]c(=O)[nH]c3c2)cc1OC`: the Potency entry was “inactive”.
As for `COc1cc(NC(=S)N=Nc2c(O)[nH]c3ccccc23)cc(OC)c1OC`, the entry is “inactive”; as for `CCOc1ccc(CNc2ccc3ccccc3c2)cc1`, 2.83 µM (active); as for `CC(C)(C)NC(=O)c1ccc(NC(=O)c2cn(-c3ccccc3)nc2-c2cccnc2)cc1`, “inactive”.
`Cn1c(=O)n(C)c2cc(N3CCCC3)c(NC(=O)Nc3ccccc3)cc21`: the Potency result was “inactive”.
As for `COc1ccc(-c2cc(=O)n(-c3nc(C(=O)O)cs3)[nH]2)cc1`, the entry is “inactive”; as for `O=C(Nc1cccc(-c2ccc(N3CCOCC3)nn2)c1)Nc1ccccc1C(F)(F)F`, “inactive”; as for `COCc1ccc(-c2nn(Cc3ccccc3)c3ccccc23)o1`, 11.3 µM (active).
Consider `FC(F)(F)c1ccc(CNc2nc(-c3ccncc3)nc3ccccc23)cc1`, for which the Potency is 4.47 µM (active).
In the case of `Cn1ccc(=Nc2ccc(NC(=O)c3ccc(N=c4ccn(C)c5ccc([N+](=O)[O-])cc45)cc3)cc2)cc1`, the Potency was 8.96 µM (active).
Consider `COc1ccc(-n2ccc(C(=O)Nc3cccnc3OC)n2)cc1`, for which the Potency entry was “inactive”.
As for `CC(=O)Nc1ccc(NC(=O)c2sc(COc3ccc(F)cc3)nc2C)cc1`, the entry is “inactive”; as for `COc1cc(O)c(C(CC(=O)N2CC(C)CC(C)C2)c2ccc(C(N)=O)cc2)c(OC)c1` (stereo not given), 0.282 µM (active).
For `Cc1nc2cc(NS(=O)(=O)c3cc(C(=O)O)ccc3C)ccc2o1`, the Potency was 12.6 µM (active).
As for `O=C(O)c1csc(-n2[nH]c(-c3ccc(F)c(Cc4ccccc4)c3)cc2=O)n1`, the figure is 22.5 µM (active); as for `CC(=O)c1c(C)n(-c2ccc(N(C)C)cc2)c2ccc(O)cc12`, “inactive”.
As for `Cc1c2c(=O)n(-c3ccccc3)[nH]c2cc(=O)n1CCN1CCOCC1`, the Potency entry is “inactive”.
Consider `CC(NC(=O)c1c(O)nc2ccccn2c1=O)c1ccccc1` (stereo not given), for which the Potency entry was “inactive”.
On to `Cc1ccc(N(C)S(=O)(=O)c2ccc(-c3cnc(C4CC4)o3)cc2)cc1`, for which the Potency entry was “inactive”.
As for `O=C(NCc1ccccc1Cl)c1csc(N2CCN(c3ccc(F)cc3)CC2)n1`, the figure is 2.51 µM (active).
As for `Cc1nn(-c2ccc(C(F)(F)F)cn2)c(C)c1CC(=O)Nc1ccc(C(N)=O)cc1`, the entry is “inactive”; as for `N#Cc1nc(-c2ccc(F)cc2)oc1N1CCN(C(=O)c2ccccc2F)CC1`, “inactive”; as for `[2H]C([2H])([2H])N1CCC(N(CCc2ccccc2)Cc2ccccc2)CC1`, “inactive”.
Next, `Cc1ccc2c(c1)/C(=C\C(=O)c1cccnc1)C(=O)N2`: “inactive”.
Consider `CS(=O)(=O)c1cccc(-c2csc3ncnc(NCc4ccccn4)c23)c1`, for which the Potency is 14.1 µM (active).
Turning to `OC[C@H]1O[C@@H](OCc2ccccc2)[C@H](O)[C@@H](O)[C@H]1O`, the Potency result was “inactive”.
`NC(=O)c1ccc(OCc2nc(-c3ccc(C(F)(F)F)cc3)no2)cc1`: the Potency result was “inactive”.
Turning to `O=[N+]([O-])c1ccc(S(=O)(=O)Nc2nc(-c3ccccc3)cs2)cc1`, the Potency is 3.57 µM (active).
As for `O=C(Nc1nc2ccccc2c(=O)s1)c1ccc(F)cc1Cl`, the entry is “inactive”.
Next, `C[S+](=O)([O-])c1ccc(-c2nnc3ccc(C(=O)NCCc4ccccc4F)cn23)cc1`: “inactive”; `CS(=O)(=O)c1cccc(-c2csc3ncnc(Sc4nncs4)c23)c1`: “inactive”; `O=C(Nc1ccccn1)c1cccs1`: “inactive”.
On to `Cc1nnc(NCc2ccc(Cl)cc2)o1`, for which the Potency is 8.96 µM (active).
As for `Cc1cccc(NC(=O)CSCC(=O)Nc2ccc(F)cc2)c1`, the entry is “inactive”; as for `O=C(N/N=C/c1ccc(Sc2cccc3cccnc23)o1)c1cccc(F)c1`, 7.12 µM (active); as for `O=C(Cn1nc2c(cc1=O)CCCC2)Nc1nc(-c2ccc3c(c2)OCO3)cs1`, “inactive”.
`O=C(Nc1cc(C(F)(F)F)ccc1Cl)c1nc2ccccc2nc1N1CCCCC1`: the Potency result is “inactive”.
Next, `O=C1NC(c2ccc(N3CCOCC3)cc2)(c2ccsc2)CC(O)=C1Sc1ccccc1Cl` (stereo not given): “inactive”; `O=C1C[C@](c2ccc(N3CCOCC3)cc2)(c2ccsc2)NC(=O)C1Sc1ccccc1Cl` (stereo not given in full): “inactive”.
Next, `CCN(CC)S(=O)(=O)c1cccc(NC(=O)CNc2cccc(S(=O)(=O)N3CCOCC3)c2)c1`: 10 µM (active).

For the origin of these results see PubChem BioAssay (NCATS).
